# Shown are actives, neighbours in structure and some others; about 1.1% of the full set was active somewhere.
# PrPC TRFRET – inhibitors of human cell surface prion protein PrPC. P04156. TR-FRET read-out. inhibition, % at 13.8 µM. 370,000 compounds, 0.43% hits. AID 720596; in the data active = inhibition above about 24%; also: 0% = median of the test wells and 100% = reference compound wells
# CCHFV vOTU inh – blocks the CCHF virus ovarian tumor domain protease | CCHFV vOTU protease, Pep-AMC fluorescence | inhibition, % at 11.5 µM | 370,000 compounds, 0.55% hits; in the data active = inhibition above about 30%; also: 0% = vehicle wells with enzyme and 100% = no enzyme wells
# Yp Topo-I inh – inhibitors of Yersinia pestis topoisomerase I; AID 504884; activity, % at 10 µM; Y. pestis Topo-I cleavage product accumulation, plate reader; 360,000 compounds, 0.064% hits; in the data active = activity above about 50%, passing the limit was not always enough
# BH1578 lux ind – quorum light induction in luxS cqsA deficient V. cholerae; 350,000 compounds, 0.16% hits; activation, % at 18.7 µM; AID 588436; V. cholerae BH1578 lux reporter, luminescence, 6 h; in the data active = activation mostly above about 9.7%, no sharp cut-off
# PrPC TRFRET cf – cell surface PrPC inhibition, TR-FRET confirmation; shares compounds with PrPC TRFRET; cell surface PrPC level; inhibition, % at 13.8 µM; 1,500 compounds, 65% hits; AID 743200; in the data active = inhibition above about 25%
# LD9 tox – counter-screen for PrPc inhibitors: cytotoxicity in LD9 cells. shares compounds with PrPC TRFRET. luminescence viability. inhibition, % at 13.8 µM. 1,500 compounds, 29% hits. AID 743201; in the data active = inhibition above about 9.5%
# Active calls of the source: *; i = inactive; . = no result given.
SMILES,PrPC TRFRET,CCHFV vOTU inh,Yp Topo-I inh,BH1578 lux ind,PrPC TRFRET cf,LD9 tox
CCOC(=O)CSc1nc(CC)nc2ccccc12,106.5*,-2.0,10.3,i,120.5*,-7.6
CCNc1cc(O)ccc1C,.,.,7.0,-0.3,.,.
CCn1cc(Br)c(C(=O)Nc2ccccc2C(=O)OC)n1,6.4,3.3,0.2,-0.2,.,.
CN(C)S(=O)(=O)c1ccc(NC(=O)CSc2ncnc3ccccc23)cc1,50.3*,12.9,-1.9,-0.8,53.4*,-12.8
COC(=O)C(C)Oc1ccc(Cc2ncc(C(F)(F)F)cc2Cl)cc1 (stereo not drawn),62.1*,-1.5,3.6,-8.3,0.1,-10.7
COc1ccc(C(=O)Nc2nc3c(s2)CCCC3)cc1S(=O)(=O)N1CCCc2ccccc21,28.1*,3.8,-6.2,-0.2,24.0,5.5
O=C(COc1nsnc1N1CCOCC1)Nc1ccc(Cl)cc1,25.6*,-0.5,9.5,i,8.3,-2.8
Cc1ccc(/C=N/Nc2nc3ccccc3[nH]2)s1,27.0*,3.2,-13.9,-0.3,10.1,5.0
Cn1cnnc1SCC(=O)c1c(N)n(Cc2ccccc2)c(=O)n(C)c1=O,35.8*,-1.6,0.5,i,18.6,-7.0
Cc1cc(NS(=O)(=O)c2ccc(NC(=O)COc3ccccc3Cl)cc2)no1,6.4,2.0,-6.9,i,.,.
CCC(NC(=O)Nc1nnc(C(F)(F)F)s1)(C(F)(F)F)C(F)(F)F,58.5*,1.0,9.0,i,74.5*,54.0*
C[C@H]1C[C@@H](C)C(=O)[C@@H]([C@H](O)CC2CC(=O)NC(=O)C2)C1,89.2*,-2.0,3.2,-0.3,97.7*,31.7*
Cc1ccccc1OCC(=O)OCC(=O)N1CCc2ccccc21,-5.3,-4.5,6.8,5.0,.,.
O=C(/C=C/c1cccc(F)c1)NNC(=O)c1ccncc1,-0.6,6.2,-0.5,5.6,.,.
C(=N\Nc1nc2ccccc2[nH]1)/c1c[nH]c2ccccc12,33.2*,-5.2,-18.7,-0.4,5.3,3.9
O=C(OCC(=O)N1CCOCC1)c1ccccc1OCc1ccccc1Cl,-1.8,7.2,30.4,-0.4,.,.
Cc1nnc(SCC(=O)c2c(N)n(Cc3ccccc3)c(=O)n(C)c2=O)n1C,2.1,9.1,-4.1,-0.2,.,.
O=C(/C=C/c1ccc2c(c1)OCO2)NCC1CCCO1 (stereo not drawn),-5.9,-10.6,5.7,i,.,.
CCOc1cccc(CNc2nnnn2C)c1,5.9,1.0,-1.2,6.1,.,.
Fc1ccc2[nH]c3c(N4CCc5ccccc5C4)ncnc3c2c1,26.3*,14.4,-4.7,-0.7,35.5*,20.4*
O=c1[nH]c(Cc2ccccn2)nc2scc(-c3ccccc3Cl)c12,25.9*,7.2,0.4,-0.3,10.8,-3.5
CC1C(OC(=O)CCC(=O)NC(C)(C)CO)O[C@H]2OC3(C)CC[C@H]4[C@H](C)CCC1C24OO3 (stereo partly drawn),32.7*,-7.6,15.9,-0.5,33.0*,19.3*
COc1ccc(NC(=O)c2cc(-c3ccc(F)cc3C)n[nH]2)cc1OC,25.0*,7.6,5.8,-0.4,12.8,7.5
CCc1ccc2c(c1)c1nnc(NN)nc1n2C,-4.6,12.4,7.1,1.3,.,.
O=C(CSC1=NCCS1)Nc1ccnc2ccccc12,56.4*,0.0,-3.1,i,51.4*,7.3
SMILES,PrPC TRFRET,CCHFV vOTU inh,Yp Topo-I inh,BH1578 lux ind,PrPC TRFRET cf,LD9 tox
C=CCC[C@H](CCCCC)OC(=O)/C=C/[C@H](O)[C@@H](O)C[C@H](O)CC=C,-2.5,19.6,.,.,.,.
Cc1cc2nc(C3CCN(Cc4nnnn4Cc4ccccc4)CC3)[nH]c2cc1C,0.7,4.3,22.2,-0.3,.,.
O=C(CSc1ncnc2ccccc12)NCCc1ccccc1,62.1*,0.7,8.8,-2.4,78.9*,-7.7
Cc1ccc(NC(=O)C2(C)CCN2C2Cc3ccccc3C2)cc1 (stereo not drawn),-3.9,2.8,27.9,i,.,.
CC(C)(C)OC(=O)NCCCCCc1cn([C@@H](CO)C(=O)NCCCCCCCCCCC(=O)N2CCN(C(=O)OC(C)(C)C)CC2)nn1,52.8*,25.1,-3.1,i,34.3*,35.6*
Cc1ccc(NC(=O)c2cc3c(s2)CCCC3)cc1S(=O)(=O)Nc1ccccc1Cl,22.5,-11.9,1.5,i,.,.
CCCNS(=O)(=O)c1ccc(CCC(=O)Nc2ccc3c(c2)OCO3)cc1,7.7,-8.0,-4.3,-6.7,.,.
CCCc1nc(SCC(=O)Nc2nccs2)c2ccccc2n1,19.8,-3.0,-0.3,-10.0,.,.
COc1cc(NC(=O)CN(c2cc(C)cc(C)c2)S(=O)(=O)c2c(C)[nH]c(=O)[nH]c2=O)cc(OC)c1,-2.0,14.1,4.5,-0.4,.,.
COc1ccc(Cn2c(-c3ccccc3C)nc3c(c(=O)c4ccccc4n3C)c2=O)cc1,52.8*,-2.8,1.7,i,8.7,-1.3
CC#CC[N+](C)(C)CCCCCCCCCCCC,25.5*,4.6,10.8,i,28.2*,15.8*
S=c1nc[nH]c2c1[nH]c1ccccc12,135.3*,10.6,-4.1,7.1,141.8*,-0.7
CCn1cc(Cl)c(C(=O)Nc2ccccc2C(N)=O)n1,54.2*,-5.5,2.8,i,11.0,-4.9
CC1CC(N(C(=O)c2ccc(Cl)cc2)c2ccccc2)c2ccccc2N1C(=O)c1ccco1 (stereo not drawn),24.5*,9.5,25.1,-0.7,13.2,-2.6
COc1ccccc1C(C(=O)NC1CCCCC1)N(C(=O)c1csnn1)C1CC1 (stereo not drawn),3.5,-9.3,2.7,i,.,.
COCCNc1nc(N)c([N+](=O)[O-])c(NC2CCCCC2)n1,6.5,3.3,7.0,0.7,.,.
Cc1onc(-c2ccccc2Cl)c1C(=O)N1CCC(C(N)=O)CC1,6.8,20.8,3.4,-0.2,.,.
CCCC(=O)NC(c1ccccc1)c1ccc2cccnc2c1O (stereo not drawn),23.4,-1.3,-3.0,i,.,.
O=C(N/N=C/C=C\c1cccc([N+](=O)[O-])c1)c1ccccn1,-7.5,11.2,0.5,i,.,.
CC(=O)Nc1nn(C)c2nc3cc(C)ccc3cc12,-19.5,16.6,-1.8,0.0,.,.
Cc1ccc2c(c1)C(=O)C(=O)N2Cc1ccc(F)cc1,-0.1,5.9,10.3,-0.4,.,.
O=C(CCn1nnc2ccccc21)Nc1nnc(Cc2ccc(F)cc2)s1,-6.2,14.2,2.9,-0.4,.,.
CCOC(=O)c1c(-c2ccc(C)s2)csc1N,70.4*,1.0,-8.2,1.3,53.8*,-1.9
CNc1ncc(C(=O)c2ccc(Cl)c(Cl)c2)s1,6.3,9.3,6.0,-0.4,.,.
O=C(CSc1ncnc2ccccc12)Nc1cccc(S(=O)(=O)N2CCOCC2)c1,68.0*,1.7,0.7,i,65.6*,3.0
CN1C2CCC1CC(=NO)C2,83.9*,-1.3,0.8,0.2,4.9,0.2
O=C(c1ccccc1)c1cnc(Nc2ccccc2Cl)s1,.,.,21.2,i,.,.
Cc1cc(SCCC(=O)O)nc2c(C)cccc12,70.9*,-8.8,-3.0,3.1,68.6*,3.6
Cc1ccc(C(=O)n2c(N)nc3ccccc32)cc1,24.9*,16.8,-2.7,0.4,-3.5,2.6

# Screens from PubChem.
